Assay results published in the supplement of paper PMC10338343.
± gives the standard deviation.

What follows are sequences tested on MILI (PIWIL2) piRISC loaded with L1MC piRNA (26 nt) (assay: pre-steady-state target cleavage rate (min^-1); guide: L1MC piRNA 5'p-UAACUAAAUACUAUGCAAGCUGUAGG; MIWI and MILI are mouse PIWI proteins and EfPiwi is from a freshwater sponge; tags in brackets are library labels; higher = faster piRNA-guided slicing of the target). Settings: auxiliary factor: 500 nM mouse GTSF1.
Procedure, shortened: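 Sequencing of uncleaved targets, normalised to depth and to weakly complementary targets, was the readout of this Cleave-'n-Seq assay. A transcribed, DNA-blocked target RNA library (0.1 nM) was mixed with 1 nM active affinity-purified piRISC carrying one synthetic guide, with or without 500 nM GTSF1 partner protein, in HEPES–potassium acetate buffer at 33 °C for 0–8 or 0–960 min. Three trials were pooled, k3 was capped at 0.0001 min^-1, and a burst-and-steady-state fit gave the pre-steady-state cleavage rate.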

UCCUGGAUGUGCUAGCAUAGUAUUUAGAAA and “UCCUGGAUGUCCUUGCAUAGUAUUAUCAAA [g7:g19:cont:t1A]” are within error of each other in “pre-steady-state target cleavage rate” value: 0.0422 ± 0.012 for the first, 0.0222 ± 0.0094 for the second.

UCCUGGAUGUCCUUGCAUAGUAUUUGUUA and UCCUGGAUGUCGAAGCAUAGUAUUUAGUAA are within error of each other in “pre-steady-state target cleavage rate” value: 0.0123 ± 0.0057 for the first, 0.0199 ± 0.0047 for the second.

First: UCCUGGAUCAGCUUGCAUAGAAUUUAGAAA
Second: UCCUGGAUGUCCUUGCAUAGUAUAUAGUAA
The “pre-steady-state target cleavage rate” value of the first is lower: 0.0123 ± 0.0052 for the first, 0.0276 ± 0.01 for the second.

UCCUGGUAGUGCUUGCAUAGUAUUUUCAAA and UCCUGGAUGUCGUUGCAUAGUAUGUAGUUA are within error of each other in “pre-steady-state target cleavage rate” value: 0.00481 ± 0.0037 for the first, 0.015 ± 0.0074 for the second.

First: UCCUGGAUGUCGAUGACAUAGUAUUUAGUUA
Second: UCCUGGUACAGCUUGGAUUGUAUUUAGUUA
The “pre-steady-state target cleavage rate” value of the first is lower: 0.015 ± 0.0059 for the first, 0.0395 ± 0.013 for the second.

UCCUGGAUCAGCUUGCAAAGUAUUUUCAAA and UCCUGGAUGUCCUAGGAUAGUAUUUAGUUA are within error of each other in “pre-steady-state target cleavage rate” value: 0.00923 ± 0.0045 for the first, 0.0104 ± 0.0042 for the second.

Going from UCCUGCUACAGCUUGCAAUCUAUUUAGUAA to UCCUGGAUGUCGAAGCAUAGUAUAAUGUUA, the “pre-steady-state target cleavage rate” value falls from 0.0639 ± 0.022 to 0.0052 ± 0.0029.

Going from UCCUGGAUGAGCUUGCAUAGUUUUUACUUA to UCCUGCUACAGCUUGCAUAGUAUUUAGCUUA, the “pre-steady-state target cleavage rate” value rises from 0.00548 ± 0.0051 to 0.161 ± 0.037.

UCCUGGAUCAGCUUGCAUAGUAUUUAGCUA and UCCUGGAUCAGCUUGCAUAGUUAUUAGUAA are within error of each other in “pre-steady-state target cleavage rate” value: 0.00534 ± 0.0036 for the first, 0.00826 ± 0.0047 for the second.

First: UCCUGGAUGUCGUUGCAUAGUAUUUAUGUUA
Second: UCCUGGUACAGCUUGCAUAGUAUAUAGAUA
The “pre-steady-state target cleavage rate” value of the first is higher: 0.137 ± 0.04 for the first, 0.014 ± 0.0071 for the second.

Going from UCCUGGAUGAGCUUGCAUAGUAUAUAGUAA to UCCUGGAUCAGCUUGCAUUGUAUUUACAAA, the “pre-steady-state target cleavage rate” value falls from 0.163 ± 0.039 to 0.0117 ± 0.005.

First: UCCUGGUACAGCAAGCAUAGUAUUUUCAAA
Second: UCCUGGAUGUCGUACCAUAGUAUUUAGUUA
The “pre-steady-state target cleavage rate” value of the first is higher: 0.0777 ± 0.022 for the first, 0.0168 ± 0.0047 for the second.

Going from “UCCUGGAUGUCCUUGCAUAGUAUAAUCAAA [g8:g19:cont:t1A]” to UCCUGCUACAGCUUGCAUACUAAUUAGUUA, the “pre-steady-state target cleavage rate” value rises from 0.00606 ± 0.0037 to 0.0334 ± 0.0091.

UCCUGGAACAGGAUGCAUAGUAUUUUCAAA and UCCUGGAUGUCCUUGCUUAGUAUUAAGUUA are within error of each other in “pre-steady-state target cleavage rate” value: 0.0202 ± 0.0076 for the first, 0.0115 ± 0.0047 for the second.

UCCUGGUACAGCUUGCAUAGAAUUUAGAUA and UCCUGGAACACGAUGCAUAGUAUUUUCAAA are within error of each other in “pre-steady-state target cleavage rate” value: 0.0253 ± 0.013 for the first, 0.0494 ± 0.017 for the second.

Compared with UCCUCCUACAGCUUCCAUACUAUUUAGUUA, UCCUGGUACACGUUGCAUAGUAUUUAGUAA is higher in “pre-steady-state target cleavage rate” value: 0.0171 ± 0.0071 for the first, 0.166 ± 0.038 for the second.

UCCUGGAUGUCCUUGCAUAGUAUUAACUUA and UCCUGGAACAGCUUGCAUAGUAUAAUGUAA are within error of each other in “pre-steady-state target cleavage rate” value: 0.0115 ± 0.0049 for the first, 0.014 ± 0.0065 for the second.

With UCCUCCUACACGUUGCAUAGUAUUUACAAA the “pre-steady-state target cleavage rate” value was 0.062 ± 0.019.
